INS-1E GSIS act = primary screen for activators of insulin secretion dependent on glucose, INS-1E cells, GLuc reporter luminescence; AID 743287; 370,000 compounds, 0.61% hits; INS-1E GLuc reporter insulin secretion, 2-3 h; activation, % at 16.6 µM;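 active means lowest replicate activation of at least 40%, so every replicate reaches that level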;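 further: 0% = median of neutral control wells and 100% = median of IBMX positive control wells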
miR-122 sensor = miR-122 inhibition in Huh7 cells | 340,000 compounds, 0.3% hits | AID 602342 | Huh7 miR-122 Renilla luciferase sensor, 48 h; neutral wells = 0, positive control = 100 | activation (reporter increase), % at 12.5 µM;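 active means mean replicate activation score at least 90 and every replicate individually at or above 90; inconclusive means only one of the two criteria met; inactive means neither criterion met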;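 further: higher luciferase means less miR-122 activity so hits act as miR-122 inhibitors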
NSD2 HMT inh = NSD2 (human) methyltransferase inhibition. inhibition, % at 12.5 µM. NSD2 peptide methylation, AlphaScreen, 120 min. AID 743445. O96028. 310,000 compounds, 0.54% hits
Target sequence (O96028 whole entry, looked up): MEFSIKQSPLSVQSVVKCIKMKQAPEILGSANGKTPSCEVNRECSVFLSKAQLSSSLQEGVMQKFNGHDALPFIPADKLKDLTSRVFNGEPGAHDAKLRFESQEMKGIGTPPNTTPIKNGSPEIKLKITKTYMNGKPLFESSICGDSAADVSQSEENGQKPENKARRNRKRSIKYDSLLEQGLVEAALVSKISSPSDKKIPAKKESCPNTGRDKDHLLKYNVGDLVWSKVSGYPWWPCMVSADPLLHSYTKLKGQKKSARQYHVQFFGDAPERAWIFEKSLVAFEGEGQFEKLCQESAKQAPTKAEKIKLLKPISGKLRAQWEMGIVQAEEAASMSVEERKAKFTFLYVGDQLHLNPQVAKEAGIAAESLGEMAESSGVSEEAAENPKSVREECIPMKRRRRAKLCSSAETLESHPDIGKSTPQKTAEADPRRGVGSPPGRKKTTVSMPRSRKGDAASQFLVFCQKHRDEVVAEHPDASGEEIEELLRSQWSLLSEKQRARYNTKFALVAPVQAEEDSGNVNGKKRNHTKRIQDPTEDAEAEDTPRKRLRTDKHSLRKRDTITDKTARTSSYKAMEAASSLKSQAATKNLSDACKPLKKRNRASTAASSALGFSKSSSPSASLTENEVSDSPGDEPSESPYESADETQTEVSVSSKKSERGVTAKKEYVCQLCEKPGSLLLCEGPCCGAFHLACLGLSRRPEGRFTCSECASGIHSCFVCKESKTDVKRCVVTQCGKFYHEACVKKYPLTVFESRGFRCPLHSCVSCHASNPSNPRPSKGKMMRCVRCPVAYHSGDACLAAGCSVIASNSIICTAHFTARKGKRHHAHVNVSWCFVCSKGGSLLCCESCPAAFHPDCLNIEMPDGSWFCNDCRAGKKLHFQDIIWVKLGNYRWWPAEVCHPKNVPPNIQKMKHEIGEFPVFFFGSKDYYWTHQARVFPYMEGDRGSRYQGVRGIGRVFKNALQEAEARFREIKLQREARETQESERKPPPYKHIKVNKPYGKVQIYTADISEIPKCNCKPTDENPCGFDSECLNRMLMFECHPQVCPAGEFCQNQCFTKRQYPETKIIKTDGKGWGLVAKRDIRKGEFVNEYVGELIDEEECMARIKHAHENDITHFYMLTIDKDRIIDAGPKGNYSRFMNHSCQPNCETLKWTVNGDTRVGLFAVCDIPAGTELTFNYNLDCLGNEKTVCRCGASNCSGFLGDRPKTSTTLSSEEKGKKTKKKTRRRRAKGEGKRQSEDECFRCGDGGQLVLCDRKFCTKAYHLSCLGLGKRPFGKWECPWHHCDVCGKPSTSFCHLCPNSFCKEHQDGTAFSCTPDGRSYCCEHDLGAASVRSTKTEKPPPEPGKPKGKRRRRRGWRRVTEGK
DYRK1A inh = Dyrk1A (rat) kinase inhibition; inhibition, % at 12.5 µM; AID 504441; ADP-Glo luminescence, NFATc1 peptide; Q63470; 310,000 compounds, 0.43% hits;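 further: plate controls were vehicle with enzyme for no effect and no enzyme for full effect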
MITF act = increases MITF-driven TRPM1 promoter luciferase signal; SK-MEL-5 TRPM1-promoter luciferase, 24 h; % of positive control, neutral wells = 0; activation, % at 12.5 µM; 300,000 compounds, 0.75% hits; AID 588334;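 active means mean activation of at least 80% with every replicate also reaching 80%; inconclusive means mean reaches 80% but some replicate falls short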;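 further: 0% = neutral control wells and 100% = parthenolide positive control wells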
Wnt bcat act = activates Wnt/beta-catenin signaling in a reporter cell assay. activator, plate reader. activation, % at 9.35 µM. 300,000 compounds, 1.2% hits; in the data active means activation above about 30%, passing the limit was not always enough; inconclusive means no clear call, values can overlap the other calls;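 further: 0% = neutral control wells and 100% = positive control wells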
* marks the source's active call; other numbers are inactive results; ? = inconclusive; . = no result given; [ ] = another dose, or the depositor's remark. Shown are actives, neighbours in structure and some others; about 2.4% of the full set was active somewhere. Unless noted, no stated cut-off is given here; in the data, active means inhibition above about 50%; inactive means the rest.

SMILES	INS-1E GSIS act	miR-122 sensor	NSD2 HMT inh	DYRK1A inh	MITF act	Wnt bcat act
C/C=C/c1ccc2c(c1)[C@H]1[C@H](CCN1S(=O)(=O)c1ccc(C)cc1)[C@H](CO)N2	10.2	1.9[16.7 µM]	.	.	.	.
CC(=O)Nc1ccccc1C(=O)C(=O)Nc1ccc(C)c(C)c1	0.8	-6.6	-1.4	3.7	72.4	.
O=[N+]([O-])c1ccc(N2CCOCC2)cc1N1CCCCC1	42.9	.	6.9	18.1	-0.2	-0.7
CN(C)c1ccc(/C=C/c2ccncc2)cc1	.	2.8	5.5	-0.6	60.3	43.5*
CC1CCC(C(C)C)C(=O)/C1=C/c1ccc(N)cc1 (stereo not drawn)	-8.9	42.7	4.1	-4.7	111.9*	52.9*
CCCNC(=O)C[C@@H]1C[C@@H]2c3cc(NC(=O)Nc4ccccc4)ccc3O[C@@H]2[C@H](CO)O1	0.5	-0.5[16.7 µM]	.	.	.	.
COc1ccccc1-c1nnc(NC(=O)C(C)Sc2nncn2C)s1 (stereo not drawn)	2.2	.	2.3	4.9	-11.4	1.1
CCc1cc(CNC(=O)CCc2nnc(CCCc3ccccc3)o2)on1	10.9	1.6	-1.9	-8.0	89.2*	43.5*
CN(C)S(=O)(=O)c1ccc(C(=O)NCCOc2ccccc2)cc1	.	-5.3	-2.5	-1.2	62.5	48.3*
CCCCCc1ccc(OCCCC[n+]2ccccc2)c(CCCCC)c1	.	-12.4	12.9	-1.2	-87.8	.
CCOC(=O)c1ccc(NC(=O)c2nn(C)cc2Br)cc1	.	-3.6	-22.0	5.3	83.4*	1.0
C[C@H](CO)N1C[C@H](C)[C@@H](CN(C)C(=O)C2CC2)Oc2cc(-c3ccc(F)cc3)ccc2S1(=O)=O	-21.6	28.3[16.7 µM]	.	.	.	.
Cc1cc(C(=O)NC2CCCCCCC2)ccc1[N+](=O)[O-]	9.5	1.0	-2.6	1.0	.	48.0*
CCOC(=O)c1ccccc1N/C=C/C(=O)c1ccccc1	.	-1.4	0.1	0.7	-6.9	54.4*
CCOC(=O)c1ccc(NC(=O)c2cnccn2)cc1	18.5	-6.3	-2.1	-8.7	119.0*	27.7
O=[N+]([O-])c1ccccc1N=Nc1c(O)[nH]c2ccc(F)cc12	21.0	.	-3.1	1.3	24.5	31.3*
COc1ccc(S(=O)(=O)Nc2ccc3c(c2)CC(=O)N([C@H](C)CO)C[C@H](C)[C@@H](CN(C)S(=O)(=O)c2c(C)noc2C)O3)cc1	-3.1	3.1[16.7 µM]	.	.	.	.
Cc1sc(=NC(=O)c2ccco2)n(C)c1-c1ccccc1	.	0.2	-1.7	2.7	59.5	21.9
COc1ccc(C(=O)Nc2nc(-c3cccs3)c(NC(C)=O)s2)cc1	.	8.9	-1.2	5.1	7.8	-0.6
Cc1ccc(-c2nn[nH]n2)cc1	.	-4.3	-3.0	26.8	5.3	-5.6
OC1CCCN(c2c3c(nc4cc(-c5cccc(F)c5)nn24)CCCC3)C1 (stereo not drawn)	52.8	.	-2.7	9.0	87.0*	14.0
CCOc1ccc(CCNC(=O)COC(=O)/C=C/c2ccco2)cc1OCC	44.3*	-3.7	6.5	-2.3	-2.4	2.1
CCOC(=O)c1sc(=NC(=O)c2cccc(OC)c2)n(C)c1C	.	-1.7	-0.5	.	?	33.2*
COc1ccc(OCCSc2ncccn2)cc1	.	-2.7	-0.7	0.9	37.7	.
COC(=O)c1sccc1NC(=S)N1CCN(C)CC1	41.9*	.	-2.3	.	-8.3	-0.1
SMILES	INS-1E GSIS act	miR-122 sensor	NSD2 HMT inh	DYRK1A inh	MITF act	Wnt bcat act
CSc1ncccc1C(=O)Nc1ncc(C)s1	-7.6	.	4.2	-0.6	8.7	-1.1
O=C(N[C@H]1CC[C@H](CCn2cc(Cc3ccccc3)nn2)O[C@@H]1CO)c1cnccn1	0.5	.	.	.	.	.
COc1ccc2c3c(n(C)c2c1)[C@@H](CO)N(CC1CC1)CC31CCN(C(=O)c2ccccc2)CC1	-9.6	.	.	.	.	.
O=C(c1cccc(F)c1)N1CC(=O)N2[C@@H](CO)[C@H](c3ccc(C4=CCCC4)cc3)[C@@H]2C1	13.2	.	.	.	.	.
O=C(Nc1ccccc1Cl)c1cc(=O)c2ccccc2o1	13.5	3.2	-0.7	4.0	.	11.0
CCOC(=O)CSc1nc2ccccc2c(=O)n1NC(=O)c1ccccc1	.	7.2	.	7.2	49.3	38.5*
O=C(N[C@@H]1CC[C@H](CCNS(=O)(=O)c2ccc(F)cc2)O[C@@H]1CO)C1CCOCC1	-0.4	5.5[16.7 µM]	.	.	.	.
Cn1c(N2CCC(C(N)=O)CC2)nc2c1c(=O)n(Cc1ccc(Cl)cc1)c(=O)n2C	-10.1	7.5	-1.6	-0.1	.	.
CCc1ccccc1NS(=O)(=O)c1ccc(OC)c2ncccc12	7.0	83.9	-4.7	5.8	-38.7	-1.3
COc1ccc2c(=O)c(-c3ccc(OC)c(OC)c3)coc2c1	.	-1.6	.	0.0	95.0*	1.4
O=C(/C=C/c1ccco1)Nc1cccnc1	8.0	.	3.9	5.1	41.6	53.1*
C[C@H]1CCCCO[C@@H](CN(C)C)[C@@H](C)CN([C@@H](C)CO)C(=O)c2cc(NC(=O)C3CCCCC3)ccc2O1	-6.6	-13.8[16.7 µM]	.	.	.	.
C[C@H]1CN([C@@H](C)CO)C(=O)c2cc(NC(=O)Nc3cccc4ccccc34)ccc2O[C@H]1CN(C)C	-5.4	-1.2[16.7 µM]	.	.	.	.
Cc1ccc(C)c(OCc2cc(C(=O)N3C[C@@H](C)O[C@@H](C)C3)no2)c1	-15.4	-0.9	9.8	-2.2	125.3*	37.4*
O[C@H]1C[C@H](c2ccccc2)N(CC2CCCCC2)C[C@@H]1n1cc(C2CC2)nn1	143.0*	-1.1	.	.	.	-3.5
Cc1onc(-c2c(F)cccc2Cl)c1C(=O)Nc1nc2ccccc2[nH]1	-20.2	0.9	1.3	7.5	10.3	.
Cc1ccccc1CSCc1ccc(C(=O)NCCCN2CCOCC2)o1	46.1*	-1.6	-9.3	0.9	6.2	4.5
Cc1cccc(NC(=O)/C=C/c2ccc(Cl)cc2)n1	-17.9	.	-2.8	0.4	90.1*	.
COc1ccccc1CNC(=O)C[C@@H]1CC[C@@H](NC(=O)CC2CC2)[C@H](CO)O1	1.2	.	.	.	.	.
C[C@@H]1CN([C@H](C)CO)C(=O)c2cc(NS(=O)(=O)c3ccc(Cl)cc3)ccc2O[C@H]1CN(C)S(=O)(=O)c1ccccc1	-6.5	69.7[16.7 µM]	.	.	.	.
CC(=O)c1c(C)[nH]c(C(=O)Nc2ccc(C)c(S(=O)(=O)N(C)C)c2)c1C	-8.2	17.0	1.3	5.9	93.4*	9.9
COc1ccc(S(=O)(=O)N(C)C[C@@H]2Oc3c(NC(=O)Nc4c(C)noc4C)cccc3C(=O)N([C@@H](C)CO)C[C@@H]2C)cc1	6.0	-2.6[16.7 µM]	.	.	.	.
CC(C)(C)OC(=O)N1O[C@H]2C[C@@H]1[C@@H]1[C@@H]2N=NN1C12CC3CC(CC(C3)C1)C2	44.3*	0.6	.	1.9	5.3	-1.8

High-throughput results from PubChem.
